Screening data (PubChem BioAssay)
Compounds with a hit are over-represented: about 2.3% of the library has one in this group of screens.
GRP78 ERSR act = inducers of ER stress response in human glioma cells; AID 602332; 420,000 compounds, 0.02% hits; Potency, µM, hits mostly activators; U87-MG GRP78 promoter luciferase reporter, 16 h; also: series mostly up to about 76 µM; nearly all actives have a fitted effect of over 35% in size
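ERSR induction read as luciferase luminescence (Bright-Glo, 10 min at room temperature) in stably transfected human U87-MG glioma cells exposed to compounds for 16 h, using GRP78 as sensor.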
PTHR1 agonist = agonists of human PTHR1 parathyroid hormone receptor | AID 743266 | 410,000 compounds, 0.075% hits | Q03431 | HEK293 GP2 PTHR1 cells, GloSensor cAMP luminescence, 1 h | Potency, µM (titrated, usually from 115 µM), usual class: activators; also: nearly all actives have a fitted effect of over 55% in size
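HEK-293-derived GP2 cells expressing PTHR1 and a GloSensor cAMP reporter, 3,000/well, plated overnight, given luciferin plus IBMX (each 0.5 mM as added) for 1 h at 37 °C, then compound for 1 h at 37 °C. Luminescence was read after 15 min at room temperature.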
ALOX12 inh = ALOX12 (human) lipoxygenase inhibition | P18054 | purified 12hLO, xylenol orange hydroperoxide absorbance | Potency, µM (titrated, usually from 108 µM), hits mostly inhibitors | 580,000 compounds, 1.1% hits | AID 1671190
Target sequence (P18054 whole entry, looked up): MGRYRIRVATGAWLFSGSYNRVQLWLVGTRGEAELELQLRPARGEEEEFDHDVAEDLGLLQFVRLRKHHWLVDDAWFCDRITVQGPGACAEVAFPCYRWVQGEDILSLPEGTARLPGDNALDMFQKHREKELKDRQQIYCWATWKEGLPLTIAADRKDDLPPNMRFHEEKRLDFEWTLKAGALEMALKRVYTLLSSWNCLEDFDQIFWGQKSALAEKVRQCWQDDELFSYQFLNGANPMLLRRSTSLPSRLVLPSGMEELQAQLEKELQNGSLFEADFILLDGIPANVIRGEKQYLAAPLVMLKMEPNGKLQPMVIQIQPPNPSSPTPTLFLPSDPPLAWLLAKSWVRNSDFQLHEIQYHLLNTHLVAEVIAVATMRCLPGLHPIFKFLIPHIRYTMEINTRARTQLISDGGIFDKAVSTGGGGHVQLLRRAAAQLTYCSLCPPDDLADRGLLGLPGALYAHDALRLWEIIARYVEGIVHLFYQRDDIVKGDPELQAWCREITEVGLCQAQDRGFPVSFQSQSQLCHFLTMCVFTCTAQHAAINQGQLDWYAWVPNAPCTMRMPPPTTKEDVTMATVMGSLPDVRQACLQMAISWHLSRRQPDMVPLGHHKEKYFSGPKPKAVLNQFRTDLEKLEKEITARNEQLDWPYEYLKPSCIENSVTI
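Purified human 12hLO at 150 nM in 25 mM Hepes, 0.01% Triton X-100, pH 7.0, preincubated 15 min at room temperature with compound. Reaction started with 40 uM arachidonic acid, 30 min at room temperature. Hydroperoxide measured by Fe-xylenol orange, 573/405 nm absorbance ratio.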
GLP1R inv ag = inverse agonists of human GLP-1 receptor | Potency, µM (series often up to 38.3 µM), usual class: inhibitors | P43220 | 410,000 compounds, 1.6% hits | HEK293 GLP-1R CRE-luciferase, luminescence, 24 h; GLP-1R form is constitutively active | AID 624417; also: nearly all actives have a fitted effect of over 55% in size
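Luminescence readout: a drop in cAMP-driven luciferase signal flags inverse agonism at a constitutively active GLP-1R stably expressed in HEK293. Compound exposure lasted 24 hr at 37 deg C, 5% CO2.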
GLS inh = blocks human kidney-isoform glutaminase activity; AID 624170; 410,000 compounds, 0.21% hits; GLS enzymatic activity, qHTS titration; Potency, µM (highest dose often 45.5 µM), actives largely listed as inhibitors
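Assay buffer: 45 mM KH2PO4 pH 8.2, 0.02% Tween-20. hKGA acts on L-glutamine (1 mM solution added); product glutamate is reported by an oxidase/peroxidase Amplex Red coupling, with fluorescence taken at baseline and 30 min.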
GLP-1R agonist = agonists of human GLP-1 receptor | HEK293 GLP-1R CRE-luciferase, luminescence, 4-6 h; cells express a hypersensitive GLP-1R form | Potency, µM (titrated, usually from 45.6 µM), hits mostly activators | 380,000 compounds, 0.007% hits | AID 624172
Hits are given with their value; – = inactive; ? = inconclusive; · = no result shown; ! = not confirmed by another sample. Calls follow the shape of the dose curve; as a rule, active = well fitted curve in the direction sought with a large enough effect; inconclusive = small, poorly fitted or top-dose-only effect, or another doubt; inactive = no such curve, though single readings can be large; an effect the other way counts as inactive or inconclusive.

SMILES	GRP78 ERSR act	PTHR1 agonist	ALOX12 inh	GLP1R inv ag	GLS inh	GLP-1R agonist
O=c1[nH]c(-c2ccc(O)cc2)nc2scc(-c3cccs3)c12	–	–	–	–	–	–
CS(=O)(=O)c1cccc(OC(=O)/C=C/c2cccc(OCc3ccccc3)c2)c1	·	·	–	·	·	·
COc1ccc(C(C)=O)c(OCc2ccc(C#N)cc2)c1	·	·	–	·	·	·
COc1ccc(-c2csc(NC3CCCCC3)n2)c(OC)c1	–	–	?	?	?	–
CCC(CC)C(=O)N(C)c1c(C)nc2c(OCc3cccc(Cl)c3)cccn12	–	–	–	?	–	–
CN(Cc1ccccc1)S(=O)(=O)c1cn(C)c(=O)n(C)c1=O	·	·	–	·	·	·
COc1ccc2cc3cc(C(=O)N4CCN(Cc5ccc6c(c5)OCO6)CC4)oc3nc2c1	–	–	–	10µM	–	–
c1coc(-c2cc3nc(NC4CCCCC4)ccn3n2)c1	–	–	45µM	–	–	–
Cc1ccc(S(=O)(=O)/N=C2/NC(=O)/C(=C\c3ccccc3)S2)cc1	–	–	40µM	?	–	–
COc1ccc(C2=NNC(=O)C2(C)Br)cc1 (stereo unspecified)	–	–	44.7µM	–	–	–
Cc1nc2ccc(NC(=O)c3ccc(Cl)c(NC(=O)c4cccs4)c3)cc2s1	–	–	–	–	–	–
OC(c1ccccc1)(c1ccccc1)C1CCN(C(=S)NCCc2ccccc2)CC1	–	–	40µM	?	–	–
CC1CCCC(N2CCN(Cc3ccc(Cl)cc3)CC2)C1 (stereo unspecified)	·	·	0.79µM	·	·	·
CC(C)=CCc1c(O)cc(O)c2c(=O)c3c(CC=C(C)C)c(O)ccc3oc12	–	–	·	10µM	–	–
CCCC/C(C)=N/NC(=S)Nc1ccccc1	·	·	6.3µM	·	·	·
Cc1ccccc1NC(=O)C(=Cc1ccc(C(=O)O)cc1)C(=O)Nc1ccccc1C	–	–	–	6.3µM	–	–
c1cc(SSc2ccncc2)ccn1	–	–	6.31µM	–	?	–
CSc1ccc(CN(C)C(=O)c2cc(S(=O)(=O)NCc3ccccc3)ccc2C)cc1	–	–	?	?	–	–
Cc1ccc(-n2ncc(C(=O)NCCN3CCC(Cc4ccccc4)CC3)c2C2CCN(C(=O)OC(C)(C)C)CC2)cc1	–	–	?	10µM	–	·
c1ccc(-n2cc(CN3CCCCC3c3ccccn3)nn2)cc1 (stereo unspecified)	·	·	20µM	·	·	·
Cc1ccc(N2CCN(C(=O)c3ccccc3Br)CC2)c(C)c1	–	–	?	10µM	–	–
Cc1ccc(-n2ncc(C(=O)NCCN3CCCC3)c2C2CCN(C(=O)OC(C)(C)C)CC2)cc1	–	?	–	?	–	·
CCCCCCOc1ccc(/C(C)=N/NC2=NCCN2)cc1[N+](=O)[O-]	–	–	–	?	–	–
COc1ccc(NC(=O)Cn2c(-c3ccccc3)cn(-c3ccc(C)cc3)c2=O)cc1	–	–	?	10µM	–	–
CCn1c(C)cc(C(=O)CN2C(=O)c3ccccc3S2(=O)=O)c1C	–	–	–	?	–	–
SMILES	GRP78 ERSR act	PTHR1 agonist	ALOX12 inh	GLP1R inv ag	GLS inh	GLP-1R agonist
CN1C[C@@H](NC(=O)Nc2ccccc2)C[C@H]1c1nc(-c2ccc(F)cc2)no1	·	·	–	·	·	·
CCC(C)NC(=O)Nc1ccc(-c2noc(-c3ccco3)n2)cc1 (stereo unspecified)	·	·	–	·	·	·
O=C(CN(Cc1ccco1)S(=O)(=O)c1ccccc1)N/N=C/c1cccc(O)c1	–	–	–	?	–	–
S=c1nc(-c2ccco2)[nH][nH]1	–	–	6.3µM	–	–	–
Cc1ccc(NC(=O)C(Sc2nnc(-c3ccoc3C)o2)c2ccccc2)cc1Cl (stereo unspecified)	·	·	–	·	·	·
CC(OC(=O)c1ccc(CS(C)(=O)=O)cc1)C(=O)c1ccc(Cl)cc1 (stereo unspecified)	·	·	–	·	·	·
CC[n+]1c(/C=C/c2ccc(OC)c(OC)c2)ccc2ccccc21	–	–	7.94µM	–	–	–
Cc1ccccc1C1C(C#N)=C(N)Oc2c1oc(CO)cc2=O (stereo unspecified)	·	·	–	·	·	·
S=c1nc(-c2ccc(Cl)cc2)[nH][nH]1	?	–	?	–	–	–
Cc1ccccc1C(=O)N1CCN(C(c2ccccc2)c2ccccc2)CC1	–	–	?	8.91µM	–	–
